Measured values published in PubChem BioAssay (Tox21).
Several values for one entry are separate records, joined by “and”; a condition that tells them apart may be missing. Equal entries are not always repeated. Results filed as inconclusive are left out. Activity calls are given as the source filed them. Unless noted, the call rests on the fitted dose curve; in most records, active means well fitted curve in the direction sought with a large enough effect in the repeat runs; inconclusive means weak or mixed curves; inactive means no such curve, though single readings can be large; an effect the other way counts as inactive or inconclusive.

Legend:
[1] = qHTS assay for small molecule agonists of the p53 signaling pathway (AID 651631; calls by dose curve; further: nearly all actives have a fitted effect of over 15% in size; further: potency means the concentration at half of the fitted maximal effect)
Method in brief: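 HCT-116 p53RE-bla reporter line, 16 h compound treatment at 37 °C, then fluorescence after 2 h with B/G FRET substrate.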

[2] = qHTS assay for small molecules that induce genotoxicity in human embryonic kidney cells expressing luciferase-tagged ATAD5 (AID 651632); further: nearly all actives have a fitted effect of over 15% in size; further: potency means the concentration at half of the fitted maximal effect
Method in brief: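 A rise in luciferase signal from ATAD5-tagged HEK293T cells marks genetic stress. Cells were exposed to compounds for 16 hr at 37C, 5% CO2, then luciferase was quantified after a 30 min room-temperature incubation with Amplite.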

[3] = qHTS assay for small molecule agonists of the p53 signaling pathway - cell viability (AID 651633; calls by dose curve; further: nearly all actives have a fitted effect of over 30% in size; further: potency means the concentration at half of the fitted maximal effect)
Method in brief: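 p53RE-bla cells, seeded at 4,000 per well and rested 5 h at 37 C/5% CO2, received compounds in DMSO for 16 h at 37 C. CellTiter-Glo was then added, and luminescence was read after 30 min at room temperature to gauge cytotoxicity.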

[4] = qHTS assay for small molecule disruptors of the mitochondrial membrane potential (AID 720635); further: potency means the concentration at half of the fitted maximal effect
Method in brief: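 HepG2 cells (2,000/well) attached overnight at 37C, then took compound for 1 hr at 37C, 5% CO2. Mito-MPS dye was added for 30 min; fluorescence was read at 490/535 nm (monomers) and 540/590 nm (aggregates).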

[5] = qHTS assay to test for compound auto fluorescence at 590 nm (red) in HepG2 cells (AID 720674)
Method in brief: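 Intrinsic compound fluorescence in the red window (Ex/Em 540/590 nm) is measured in attached HepG2 cells exposed for 1 hr, DMSO vehicle as baseline, benchmarked to Rose Bengal sodium.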

[6] = qHTS assay to test for compound auto fluorescence at 535 nm (green) in HepG2 cells (AID 720675)
[7] = qHTS assay to test for compound auto fluorescence at 460 nm (blue) in HEK293 cells (AID 720678)
Method in brief: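 Auto fluorescence in the blue band was quantified as triamterene equivalency. HEK293 cells were seeded at 2,000/well, dosed after a 4-5 hr attachment, and kept overnight at 37C before the 405/460 nm reading.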

[8] = qHTS assay to test for compound auto fluorescence at 590 nm (red) in HEK293 cells (AID 720679)
Method in brief: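 Autofluorescence equivalency to Rose Bengal sodium, 540/590nm, in HEK293 cells exposed overnight to 23 nL compound per well.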

[9] = qHTS assay to test for compound auto fluorescence at 535 nm (green) in HEK293 cells (AID 720680)
[10] = qHTS assay to test for compound auto fluorescence at 460 nm (blue) in HEK293 cell free culture (AID 720681)
Method in brief: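 Test compounds were pinned into cell-free culture medium (DMEM with 10% FBS) and fluorescence was read directly at Ex/Em 405/460 nm. Signals were expressed as fluorescence equivalents of triamterene, with DMSO vehicle as control.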

[11] = qHTS assay to test for compound auto fluorescence at 535 nm (green) in HEK293 cell free culture (AID 720682)
Method in brief: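 Steps: dispense DMEM/10% FBS into empty wells; pin in compound or DMSO; measure fluorescence at 485/535 nm. Values are fluorescein equivalents.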

[12] = qHTS assay to test for compound auto fluorescence at 590 nm (red) in HepG2 cell free culture (AID 720684)
Method in brief: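 Ex 540 / Em 590 nm read of compound in cell-free MEM (10% FBS). Rose Bengal sodium reference.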

[13] = qHTS assay to test for compound auto fluorescence at 535 nm (green) in HepG2 cell free culture (AID 720686)
[14] = qHTS assay to test for compound auto fluorescence at 460 nm (blue) in HepG2 cells (AID 720687)
Method in brief: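 Cells (2,000/well in MEM with 10% FBS) attached overnight at 37 C, then were exposed to compound or DMSO for 1 hr at 37 C, 5% CO2. Fluorescence read at Ex/Em 405/460 nm, expressed as triamterene-equivalent signal.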

[15] = target: Glucocorticoid receptor (Homo sapiens) (UniProt P04150); test: qHTS assay to identify small molecule agonists of the glucocorticoid receptor (GR) signaling pathway (AID 720691; active means well fitted activation curve with a large enough effect in the signal ratio in the repeat runs, not every such curve was filed as active; the % refers to the signal ratio)
Chain of Glucocorticoid receptor (Homo sapiens) (P04150 whole entry, looked up): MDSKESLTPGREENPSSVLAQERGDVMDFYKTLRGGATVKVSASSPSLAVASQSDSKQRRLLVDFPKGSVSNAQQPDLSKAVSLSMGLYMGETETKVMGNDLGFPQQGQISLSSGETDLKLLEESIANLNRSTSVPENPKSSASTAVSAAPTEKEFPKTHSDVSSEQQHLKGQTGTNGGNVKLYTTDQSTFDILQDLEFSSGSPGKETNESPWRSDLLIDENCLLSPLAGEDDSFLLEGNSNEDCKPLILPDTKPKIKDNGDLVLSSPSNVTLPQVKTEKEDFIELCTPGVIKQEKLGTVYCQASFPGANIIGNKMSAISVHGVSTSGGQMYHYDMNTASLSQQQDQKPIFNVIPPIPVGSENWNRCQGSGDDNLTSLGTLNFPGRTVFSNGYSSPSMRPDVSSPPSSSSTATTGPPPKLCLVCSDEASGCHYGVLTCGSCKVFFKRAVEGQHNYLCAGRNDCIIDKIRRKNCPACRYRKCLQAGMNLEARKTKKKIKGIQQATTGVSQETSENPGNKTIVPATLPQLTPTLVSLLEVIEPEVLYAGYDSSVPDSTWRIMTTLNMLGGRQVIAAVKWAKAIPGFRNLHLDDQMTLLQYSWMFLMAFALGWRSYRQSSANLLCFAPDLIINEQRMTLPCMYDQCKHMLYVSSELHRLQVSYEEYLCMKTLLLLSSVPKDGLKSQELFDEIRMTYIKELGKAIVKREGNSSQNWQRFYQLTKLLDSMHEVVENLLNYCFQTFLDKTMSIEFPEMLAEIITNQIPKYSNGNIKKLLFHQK
Method in brief: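 Agonist-mode qHTS in HeLa cells stably expressing a glucocorticoid-response-element beta-lactamase reporter. Fluorescence intensity read with FRET substrate (2 h, room temperature) after 18 h compound treatment at 37 C.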

[16] = target: Glucocorticoid receptor (Homo sapiens) (UniProt P04150); test: qHTS assay to identify small molecule antagonists of the glucocorticoid receptor (GR) signaling pathway (AID 720692; active means well fitted inhibition curve with a large enough effect in the signal ratio in the repeat runs, not every such curve was filed as active; the % refers to the signal ratio; further: potency means the concentration at half of the fitted maximal effect)
Method in brief: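 Inhibition of dexamethasone-driven (5 nM final) beta-lactamase expression was measured in GRE-reporter HeLa cells over 18 h at 37C. Fluorescence was read after 2 h with the B/G FRET substrate at room temperature.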

[17] = qHTS assay for small molecules that induce genotoxicity in human embryonic kidney cells expressing luciferase-tagged ATAD5 - cell viability (AID 651634; calls by dose curve; further: nearly all actives have a fitted effect of over 25% in size)
Method in brief: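 Cytotoxicity counter-readout: after 15.5 hr compound treatment at 37C, live-cell protease activity in ATAD5-luciferase HEK293T cells measured by CellTiter-Fluor fluorescence, 30 min development at 37C.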

[18] = qHTS assay for small molecule disruptors of the mitochondrial membrane potential - cell viability (AID 720634; calls by dose curve;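 further: human HepG2 liver cancer cells; series mostly up to about 83 µM; nearly all actives have a fitted effect of over 20% in size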)
Method in brief: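 Cytotoxicity was quantified from ATP content by CellTiter-Glo luminescence in the same wells as the MMP dye read-out. HepG2 (2,000 cells/well) were plated overnight and exposed to compounds for 1 hr at 37 C.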

[19] = qHTS assay to test for compound auto fluorescence at 590 nm (red) in HEK293 cell free culture (AID 720683)
Method in brief: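 Tox21 10K library compounds were pinned into cell-free DMEM with 10% FBS and fluorescence was read at excitation 540 nm. Activity is expressed as Rose Bengal sodium equivalency.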

[20] = qHTS assay to test for compound auto fluorescence at 460 nm (blue) in HepG2 cell free culture (AID 720685)
Method in brief: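 Cell-free plates of MEM plus 10% FBS received 23 nL compound or DMSO vehicle; blue-channel (405/460 nm) intensity scored against triamterene as reference fluorophore.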

Measured: Potency

Cc1ccc2c(Cl)cc(Cl)c(O)c2n1
active: [1] 2.37 µM | [2] 5.96 µM | [3] 0.944 µM | [4] 9.44 µM | [16] 16.9 µM
not listed: [17] | [18] | [19] | [20]
inactive: all other assays above

C(/C=C/C=C/Nc1ccccc1)=Nc1ccccc1
not listed: [3] | [4] | [15] | [16]
inactive: all other assays above

N#CCCCC(C#N)CCC#N (stereo not drawn)
not listed: [4] | [12] | [15] | [16] | [18] | [20]
inactive: all other assays above

Nc1nc(Cl)nc2c1ncn2[C@H]1C[C@H](O)[C@@H](CO)O1
active: [1] 841 nM and 341 nM
not listed: [3] | [16]
inactive: all other assays above

CCCCCCCCOCCCN
not listed: [3] | [4] | [16]
inactive: all other assays above

OCCCO
not listed: [4] | [18] | [20]
inactive: all other assays above

O=C(Cl)c1cc(Cl)cc(Cl)c1
not listed: [3] | [4] | [12]
inactive: all other assays above

CCC(=O)O[C@@H]1C[C@H]2CC[C@]1(C)C2(C)C
not listed: [4] | [18] | [19]
inactive: all other assays above

O=C(O)COCC(=O)O
not listed: [3] | [4] | [8]
inactive: all other assays above

CC1(COc2ccc(CC3SC(=O)NC3=O)cc2)CCCCC1 (stereo not drawn)
active: [1] 33.5 µM | [3] 26.6 µM | [4] 6.68 µM
not listed: [15] | [16] | [17] | [18]
inactive: all other assays above

Cc1cc(C)c(C)c(O)c1
not listed: [3] | [4] | [8] | [15] | [16]
inactive: all other assays above

Nc1ccc(F)cc1F
not listed: [3] | [19]
inactive: all other assays above

Cc1c(Cl)cccc1[N+](=O)[O-]
not listed: [3] | [4] | [8]
inactive: all other assays above

Cc1cccc(C)c1NC(=O)CN1CCCC1
not listed: [4] | [18]
inactive: all other assays above

O=C(OCCCCCOC(=O)c1ccccc1)c1ccccc1
not listed: [3] | [4] | [8]
inactive: all other assays above

C=C[Si]1(C)O[Si](C)(C=C)O[Si](C)(C=C)O[Si](C)(C=C)O1 (stereo not drawn)
not listed: [4] | [18]
inactive: all other assays above
